# PvdQ acylase: P. aeruginosa PvdQ acylase inhibition. 340,000 compounds, 0.063% hits. inhibition, % at 10 µM. purified PvdQ acylase, fluorescence plate reader; in the data active = inhibition above about 30%, passing the limit was not always enough
# Glyco luc inh: blocks N-linked glycosylation in D54 reporter cells. D54 ERlucT glycosylation luciferase reporter, 24 h; percent of 100 nM tunicamycin response. reporter increase, % at 12.5 µM. 360,000 compounds, 0.23% hits. AID 588692;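 active = mean luciferase reporter signal, scaled so untreated is 0 and the glycosylation-blocking control 100, at or above a set limit in every replicate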;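 note: luciferase carries N-glycosylation sites so blocking glycosylation raises the light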
# RAD52 inh: RAD52 (human) annealing inhibition; P43351; recombinant RAD52 DNA annealing, FRET fluorescence; inhibition, % at 18.7 µM; 360,000 compounds, 0.46% hits; AID 651710;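 active = every replicate showing at least 50% inhibition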
# RAD54 inh: inhibitors of human RAD54 branch migration; RAD54 Holliday junction branch migration, FAM/BHQ fluorescence; inhibition, % at 10.4 µM; 360,000 compounds, 0.14% hits; AID 602329;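 active = mean normalized replicate activity at least 40 and at least half of replicates scoring 40 or more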;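 note: inhibitors cause a drop in the FAM fluorescence signal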
# dFosB act: activators of mouse delta FosB homodimer | purified delta FosB, TAMRA-CDK5 oligo fluorescence polarization; percent of positive-control signal above neutral wells | P13346 | activation, % at 25 µM | 340,000 compounds, 0.99% hits;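 active = mean activation above about 17%, with every replicate also reaching it, limit read from the data, passing the limit was not always enough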
# Target sequence (P13346 whole entry, looked up): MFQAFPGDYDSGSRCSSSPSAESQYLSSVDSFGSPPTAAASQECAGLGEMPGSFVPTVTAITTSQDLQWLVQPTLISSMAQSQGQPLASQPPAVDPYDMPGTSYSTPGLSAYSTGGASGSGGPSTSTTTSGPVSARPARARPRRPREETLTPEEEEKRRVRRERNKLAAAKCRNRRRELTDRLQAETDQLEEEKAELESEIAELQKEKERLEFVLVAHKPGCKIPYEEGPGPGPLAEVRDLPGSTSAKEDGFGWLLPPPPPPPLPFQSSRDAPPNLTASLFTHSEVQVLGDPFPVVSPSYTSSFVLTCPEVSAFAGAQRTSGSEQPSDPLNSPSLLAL
# CFTR F508del cor: CFTR F508del correction in bronchial cells; 350,000 compounds, 0.36% hits; AID 720511; activity (quench increase), % at 7.58 µM; CFBE cells, YFP halide quenching; stimulated with forskolin plus potentiator P3; % fluorescence drop versus neutral controls;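 active = mean added fluorescence quench of at least 8% versus neutral control, with both replicates also reaching 8%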;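 note: cells transiently co-express mutant CFTR-F508del with the halide-sensitive YFP; corrector assay measuring rescue of mutant channel to the surface after 24 h compound exposure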
# A number is an active result; i = inactive; ? = inconclusive; nt = not tested or not shown; ! = not active in a repeat. Most compounds without a hit are left out; they make up all but 1.5% or so of the library.
SMILES,PvdQ acylase,Glyco luc inh,RAD52 inh,RAD54 inh,dFosB act,CFTR F508del cor
COc1ccc2[nH]c(=O)c(CN(CC3CCCO3)C(=S)Nc3ccccc3)cc2c1 (stereo unspecified),i,i,i,nt,i,i
O=C(CCN1C(=O)/C(=C/c2ccc(F)cc2)SC1=S)NCCc1ccc(O)cc1,i,i,i,i,68,i
COc1ccc2c(c1)[C@H]1[C@H](CO2)[C@H](c2ccccc2)[C@]2(C)C(=O)Nc3cc(C)ccc3C(=O)N12,i,51,i,i,i,i
COc1ccc(NS(=O)(=O)c2cc(OC)ccc2OC)cc1,i,i,i,i,i,i
N#CC(c1ccccc1)c1cccc(Cl)n1 (stereo unspecified),103,i,i,nt,i,i
C[C@@H]1CN([C@@H](C)CO)S(=O)(=O)c2ccc(C3=CCCCC3)cc2O[C@H]1CN(C)C(=O)c1ccc(F)cc1,nt,nt,i,i,nt,i
C[C@@H]1CN([C@H](C)CO)C(=O)c2cc(NS(=O)(=O)c3ccc(Cl)cc3)ccc2O[C@@H](C)CCCCO[C@H]1CN(C)Cc1ccc2c(c1)OCO2,nt,nt,52!,i,nt,i
O=C(Oc1cccc(/C=N/Nc2nc(N3CCOCC3)nc(N3CCOCC3)n2)c1)c1ccco1,i,i,nt,i,i,nt
CCCCn1c(N)c(N(CC(C)C)C(=O)C2CCN(S(=O)(=O)c3ccc(Cl)cc3)CC2)c(=O)[nH]c1=O,i,i,i,i,i,i
CCc1ccc(S(=O)(=O)Nc2cc3c(cc2C)n(C)c(=O)n3C)cc1,i,46,i,i,i,i
O=C(NC(=S)Nc1ccccc1O)c1ccc(-c2ccc(Cl)cc2)o1,i,i,nt,i,i,nt
COc1ccc2[nH]c(C(=O)N/N=C/c3ccccc3OC)cc2c1,i,37,i,i,i,i
Nc1c(N(CCC2=CCCCC2)C(=O)COc2ccc(F)cc2)c(=O)[nH]c(=O)n1Cc1ccccc1,i,55,nt,i,i,nt
O=C1/C(=C\c2ccc(O)cc2)SC(=S)N1Cc1ccccc1,i,i,i,i,i,26
N#Cc1ccccc1Cn1c(=O)n(CCCC(=O)NCc2ccc3c(c2)OCO3)c(=O)c2ccccc21,i,i,nt,nt,i,nt
Cc1nc(-c2cccc(NC(=O)c3ccc(Br)o3)c2)cs1,i,i,i,i,i,i
O=C(C[C@@H]1CC[C@@H]2[C@H](COC[C@H](O)CN2S(=O)(=O)c2ccc(F)cc2)O1)NCC1CCCCC1,nt,nt,i,i,nt,i
NC1=NC(=O)/C(=C/c2cccc(-c3ccc(S(N)(=O)=O)cc3)c2)S1,i,i,i,i,60,i
CC1(Cc2ccc(Cl)c(Cl)c2)C(=O)Nc2c(Cl)ccc(Cl)c21 (stereo unspecified),nt,i,i,i,nt,i
N#Cc1ccc(-c2ccc3c(c2)[C@H]2[C@H](CCN2Cc2cncnc2)[C@H](CO)N3)cc1,nt,nt,nt,i,nt,i
C[C@H]1CN([C@@H](C)CO)C(=O)c2cccc(NS(=O)(=O)c3cn(C)cn3)c2O[C@H]1CN(C)S(=O)(=O)c1cccs1,nt,nt,i,i,nt,i
COc1cccc(-c2ccc(C3[C@@H]4CN(S(=O)(=O)c5cccc(OC)c5)C[C@H]3N4)cc2)c1 (stereo partly specified),nt,nt,70.2!,nt,nt,21.4!
COc1ccc(NC(=O)Cn2nnc(C(=O)NCc3ccc(C)cc3)c2N)cc1Cl,i,i,i,i,i,i
COc1ccc(CCNC(=O)Cn2nnc(-c3ccc(OC)c(OC)c3)n2)cc1OC,i,i,i,nt,i,i
COc1ccc(/C=N\NC(=O)c2ccccc2F)cc1COc1ccc(F)cc1,i,i,i,i,i,i
SMILES,PvdQ acylase,Glyco luc inh,RAD52 inh,RAD54 inh,dFosB act,CFTR F508del cor
COc1ccc(C(CNC(=O)c2oc3ccccc3c2C)N2CCCC2)cc1 (stereo unspecified),i,i,i,i,i,i
COc1cccc(-c2sc3ccccc3c2-c2ccc(OCCN3CCCC3)cc2)c1,i,i,i,i,i,i
O=C(CCn1c(=S)oc2ccccc21)Nc1ccc(F)cc1,i,i,i,nt,i,i
CCCC#Cc1ccc([C@H]2[C@H](CO)N3C(=O)CN(C(=O)Nc4cc(F)ccc4F)C[C@@H]23)cc1,nt,nt,i,nt,nt,10
CC(=O)Nc1ccc2c(c1)C(=O)N(C)[C@H]1CC[C@H](CC(=O)N3CCc4ccccc4C3)O[C@H]1CO2,nt,nt,nt,i,nt,i
Cc1ccc(-n2c(=O)c3sccc3n(CC(=O)NC3CCCC3)c2=O)cc1,i,i,i,i,?,i
CN1CCN(c2cc(N3CCN(C(=O)c4ccco4)CC3)c3c4c(onc24)-c2ccccc2C3=O)CC1,i,i,nt,54.4,i,nt
O=C1Cc2c(-c3ccccc3)cc(-c3cccc(Cl)c3)nc2-c2ccccc2N1,i,72,i,nt,i,i
COc1cccc(S(=O)(=O)N2C[C@@H]3N[C@H](C2)C3c2ccc(-c3ccccc3F)cc2)c1 (stereo partly specified),nt,nt,nt,nt,nt,10.0!
C[C@H](CO)N1C[C@H](C)[C@@H](CN(C)C)Oc2ncc(C3=CCCC3)cc2C1=O,nt,nt,i,i,nt,i
N#CCC(CNc1ncc(C(F)(F)F)cc1Cl)OC(=O)c1ccc(Cl)cc1 (stereo unspecified),i,i,nt,i,i,nt
COc1ccc(NC(=O)N(C)C[C@H]2Oc3c(cccc3N(C)C)C(=O)N([C@H](C)CO)C[C@H]2C)cc1,nt,nt,i,i,nt,8.1
Cc1cc(NC(=O)c2ccc([N+](=O)[O-])cc2)no1,i,i,i,i,i,i
CN(C)CC#Cc1ccc([C@@H]2[C@H]3CN(CC4CC4)CCCCN3[C@H]2CO)cc1,nt,nt,74,i,nt,i
Cc1cccc(N2CCN(S(=O)(=O)c3ccc(-c4ccc(=O)[nH]n4)o3)CC2)c1C,i,39.8,i,i,i,i
Cc1cc(NC(=O)c2cc(Cl)ccc2Cl)no1,74.6,i,nt,i,i,nt
Nc1ccc2c3c(cccc13)C(=O)N(c1ccccc1)C2=O,i,i,i,nt,i,33
CN(CC(=O)Nc1ccc(Cl)c(C(F)(F)F)c1)CC(=O)NC1CCCCC1,i,i,nt,i,i,nt
CC(=O)c1cccc(-c2ccnc3c2CC(C(=O)NCc2ccco2)O3)c1 (stereo unspecified),nt,32,i,i,nt,13
CCCNC(=O)N1CC2(CN(S(=O)(=O)c3cccc(OC)c3)C2)c2c(n(C)c3cc(OC)ccc23)[C@H]1CO,nt,nt,nt,nt,nt,8.6
O=C(C[C@@H]1C[C@H]2c3cc(NC(=O)C4CCC4)ccc3O[C@H]2[C@@H](CO)O1)NCC1CC1,nt,nt,i,i,nt,i
COc1ccc(OC)c(Nc2cc3ccccc3c(=O)[nH]2)c1,i,32.6,i,i,i,i
CC(C)NC(=O)Nc1ccc2c(c1)C(=O)N([C@H](C)CO)C[C@@H](C)[C@H](CN(C)S(=O)(=O)c1ccc(Cl)cc1)O2,nt,nt,i,56.2,nt,i
O=c1ccc2c(-c3ccccc3)c3ccc(O)cc3oc-2c1,i,i,i,i,i,58
O=C(Cn1nnc(-c2ccccc2)n1)NCc1ccco1,i,i,nt,nt,i,nt
CC(=O)c1cccc(Nc2c3c(nc4ccccc24)CCC3)c1,i,51,i,i,i,15
COc1ccccc1NC(=O)c1nnn(CC(=O)Nc2ccccc2)c1N,i,i,nt,i,i,nt

# Screening results: PubChem, Broad Institute
